Screening results: PubChem BioAssay, National Center for Advancing Translational Sciences (NCATS)
SNCA viab count – reduces viability of HEK-293 SNCA reporter cells | HEK-293-SNCA-luc viability, GF-AFC fluorescence, 24 h | Potency, µM (series often up to 57.1 µM), for the others: at the top dose activity change, negative = cytotoxicity, actives largely listed as cytotoxic | actives 0.12% (n = 150,000);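 note: 0% = DMSO-treated cells and -100% = medium-only wells without cells; nearly all actives have a fitted effect of over 30% in size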
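Cytotoxicity counterscreen: after 24 h compound treatment of genome-edited SNCA-luciferase HEK-293 cells, live-cell protease substrate GF-AFC read by fluorescence after 30 min; activity scaled between DMSO (0%) and medium-only (-100%), curves Hill-fitted.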
hNpr1 antagonist – human Npr1 receptor antagonism; P16066; HEK293 hNpr1 GloSensor cGMP, ANP-stimulated luminescence; Potency, µM (highest dose often 46.3 µM), without a hit: at the highest dose activity change, negative = inhibition, usual class: inhibitors; actives 1.6% (n = 76,000); AID 1347048; calls by dose curve; note: nearly all actives have a fitted effect of over 60% in size
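Compound pre-incubated 30 min at room temperature on GloSensor-loaded HEK293 cells stably carrying hNpr1 and the pGS-40F cGMP biosensor. Stimulation uses hNppA at 0.1 nM final; luminescence is taken at baseline and 20 min post-agonist.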
3T3 cytotox – NIH 3T3 cell cytotoxicity; NIH 3T3 viability, CellTiter-Glo ATP luminescence, 48-72 h; AID 1345082; actives 4.3% (n = 94,000); Potency, µM (top dose mostly 96.7 µM), without a hit: top-dose activity change, negative = cytotoxicity, hits mostly inhibitors; note: nearly all actives have a fitted effect of over 55% in size
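ATP-dependent luminescence (CellTiter-Glo) served as the viability signal for NIH 3T3 cells treated with compound for 48 or 72 hr at 37 °C.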
HEK cytotox – kills HEK 293 cells | HEK 293 viability, ATP luminescence (CellTiter-Glo), 48-72 h | Potency, µM (titrated, usually from 115 µM), without a hit: at the highest dose activity change, negative = cytotoxicity, most hits filed as inhibitors | actives 6.6% (n = 94,000); note: nearly all actives have a fitted effect of over 60% in size
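Viability of HEK 293 cells, plated at 250 cells/well, was judged by cellular ATP after compound treatment for 48 or 72 hr. Luminescence was imaged 10 min after CellTiter-Glo addition at room temperature.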
FLuc inh – Photinus pyralis luciferase inhibition. purified P. pyralis luciferase, luminescence, biochemical. actives 2.5% (n = 76,000). Potency, µM (top dose mostly 115 µM), hits mostly inhibitors. AID 1347043. P08659; note: nearly all actives have a fitted effect of over 65% in size
Target sequence (P08659 whole entry, looked up): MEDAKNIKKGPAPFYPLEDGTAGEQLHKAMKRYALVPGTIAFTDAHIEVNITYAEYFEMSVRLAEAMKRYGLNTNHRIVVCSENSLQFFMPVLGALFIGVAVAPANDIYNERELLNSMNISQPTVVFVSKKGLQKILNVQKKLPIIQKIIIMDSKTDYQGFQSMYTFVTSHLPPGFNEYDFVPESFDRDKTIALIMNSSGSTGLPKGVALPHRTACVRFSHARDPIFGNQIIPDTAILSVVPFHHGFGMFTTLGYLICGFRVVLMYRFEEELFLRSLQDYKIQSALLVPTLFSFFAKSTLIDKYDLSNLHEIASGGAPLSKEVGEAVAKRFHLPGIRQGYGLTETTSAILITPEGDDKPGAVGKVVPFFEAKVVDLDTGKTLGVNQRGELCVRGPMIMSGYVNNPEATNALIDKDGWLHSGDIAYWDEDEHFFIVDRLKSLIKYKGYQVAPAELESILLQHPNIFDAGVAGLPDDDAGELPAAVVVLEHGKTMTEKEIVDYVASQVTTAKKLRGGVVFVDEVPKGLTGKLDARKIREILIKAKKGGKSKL
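Luminescence read by CCD imaging after purified firefly luciferase (10nM final) was added to substrate buffer holding 10uM D-luciferin and 10uM ATP, pH 7.5, pre-dosed with compound.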
SNCA expr inh – reduces expression of the alpha-synuclein gene. HEK-293 SNCA-luciferase knock-in, luminescence, 24 h. Potency, µM (top dose mostly 57.2 µM), for inactives: at the top dose activity change, negative = inhibition, most hits filed as inhibitors. actives 0.17% (n = 140,000). AID 1671194;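 note: plate controls were DMSO cells for no effect and cell-free wells for full effect; nearly all actives have a fitted effect of over 45% in size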
Active calls of the source: *; i = inactive; ? = inconclusive; . = not tested or not shown; [ ] = dose if it differs, or a comment. Sampled rows, rich in hits. Any-hit rate of the full collection: about 7.4%. Unless noted, calls come from the whole dose curve; as a rule, active = well fitted curve in the direction sought with a large enough effect; inconclusive = small, poorly fitted or top-dose-only effect, or another doubt; inactive = no such curve, though single readings can be large; an effect the other way counts as inactive or inconclusive. Unless noted, % is set by controls: 0 for no effect and ±100 for the full control effect; potency is the fitted concentration of half-maximal effect.

SMILES	SNCA viab count	hNpr1 antagonist	3T3 cytotox	HEK cytotox	FLuc inh	SNCA expr inh
CN1CC(=O)N(C2CCCC2)Cc2c1ncnc2N1CCC(N2CCOCC2)CC1	-8%	.	-18%	i	.	10%
C[C@H](NC(=O)C[C@@H]1c2nc(NC(=O)c3ccc(F)cc3)sc2C[C@@H]2[C@](C)(CO)[C@H](O)CC[C@]21C)c1ccccc1	?	-9%	?	32µM*	i	?
O=C(c1ccoc1)N1CCC2(CC1)N=C(c1ccccc1)NO2	-3%	2%	i	0%	i	-15%
Cc1ccc(Nc2ccnc(N3CCCC(C(=O)NCc4cccc(F)c4)C3)n2)cc1 (stereo unspecified)	-2%[12.5 µM]	.	?	50µM*	.	-16%
COc1cccc(CN2C(=O)OC3(CCN(Cc4ccccn4)CC3)C2(C)c2cccnc2)c1 (stereo unspecified)	-5%	0%	?	4%	i	?
O=C(NCc1ccc(F)cc1)C1CCN(C(=O)c2ccc(-c3cncnc3)cc2)CC1	2%	.	?	-15%	.	27%
COc1ccc(C)cc1NC(=O)Cn1cccc1-c1nc(-c2ccc3c(c2)OCO3)no1	-1%	-7%	40µM*	?	i	13%
Cc1ccsc1C(=O)N1CCC2(CC1)CC(N(C(=O)c1ccccc1)C1CC1)CCO2 (stereo unspecified)	4%	-7%	?	50µM*	i	-8%
COc1ccccc1Nc1ccnc(N2CCN(C(=O)c3ccc(Cl)nc3)CC2)n1	0%	.	?	?	.	-12%
COCCNC(=O)c1nc2nc(-c3ccccc3)c(Cl)cc2n1C	3%[87.6 µM]	-1%[70.6 µM]	?	?	i	-20%[87.6 µM]
CC(=O)N1CCN(c2nccc(Nc3ccccc3F)n2)CC1	-8%[12.5 µM]	.	-26%[138 µM]	?	.	13%[87.6 µM]
COc1ccc(Nc2cc(C(=O)NCCc3ccccc3)c3ccccc3n2)cc1OC	20%	.	.	.	.	-29%
O=C(C1CCCC1)N1CCN(Cc2ccccc2-c2cccnc2)CC1	-17%[12.5 µM]	.	?	50µM*	.	-12%
Cc1ccc([S+](=O)([O-])N2CCCC(C(=O)N3CCC4(CC3)CC(=O)Nc3ccccc3O4)C2)cc1 (stereo unspecified)	-26%	.	?	35µM*	.	-14%
Cc1cccc(C(=O)Nc2c(N3CCCCC3)c(-c3cccc(F)c3)nn2C)c1	2%	.	45µM*	40µM*	.	-26%
COc1ccc(-c2ccc3ncc(Nc4cccc(F)c4)n3n2)cn1	-16%[87.6 µM]	-16%[70.6 µM]	?	63µM*	?	32%[87.6 µM]
COc1ccc(C(=O)NC2CCCN(Cc3ccc(-c4cccc(OC)c4)cc3)C2)cc1 (stereo unspecified)	-27%	.	-37%	35µM*	.	-6%
CCC1Oc2ccc(NS(=O)(=O)c3ccc(Cl)cc3)cc2CN(Cc2ccc(F)cc2)C1=O (stereo unspecified)	-27%	-24%	14µM*	?	i	-26%
Cc1cc(S(=O)(=O)N2CCC(n3cnnc3-c3ccccc3)CC2)ccc1F	3%	-28%	-23%	-23%	i	?
COCCNc1cc(-c2ccc(Cl)cc2)nc2c(C)noc12	-4%[87.6 µM]	0%[70.6 µM]	?	?	i	10%[87.6 µM]
Cc1nc2c(c(-c3ccc(Cl)cc3)n1)CCN(C(=O)NC1CCCC1)CC2	5%	.	?	-26%	.	18%
CC(C)(N)c1ccc(-c2nc3ccccc3nc2-c2ccccc2)cc1	-1%	.	.	.	.	?
CSc1ccc(-c2cccc(CN3CCC(N[S+](=O)([O-])c4ccc(C)cc4)CC3)c2)cc1	.	.	14µM*	20µM*	.	.
O=C(c1ccc(-c2ccc(N3CCCCCC3)nc2)cc1)N1CCCC1	-24%	?	32µM*	28µM*	?	-17%
CCc1ccc(CNC(=O)c2cnc3c(C)cccn3c2=O)cc1	-4%	.	.	.	.	14%
SMILES	SNCA viab count	hNpr1 antagonist	3T3 cytotox	HEK cytotox	FLuc inh	SNCA expr inh
O=C1COc2ccc(-c3ccncc3)nc2CN1Cc1ccccc1	-3%[87.6 µM]	-17%[70.6 µM]	?	?	i	8%[87.6 µM]
Cc1nc(CN2C(=O)OC3(CCN(C(=O)c4cccc(C#N)c4)CC3)C2(C)c2ccccc2)cs1 (stereo unspecified)	2%	2%	?	-2%	i	2%
COc1ccc(OC)c(NC(=O)c2cc(-c3ccc(Cl)s3)nc3ccccc23)c1	-4%	.	.	.	.	-5%
CC1=C(C(=O)NCC2Cn3cccc3C(=O)N2Cc2ccccc2)C2(CCCCC2)OC1=O (stereo unspecified)	-2%	-4%	-11%	-5%	i	6%
Cc1ccc(OCC(=O)N2CCC(Cc3n[nH]c(C)n3)CC2)cc1	3%	-3%	-2%	-15%	i	-12%
Cc1ccccc1Cn1cc(-c2ccncc2)cc1C(=O)N1CCCC(C)C1 (stereo unspecified)	3%	-8%	?	45µM*	i	1%
CC(C)(O)CCc1cccc(C(=O)NCCNc2cccnc2)c1	5%	-6%	?	32µM*	i	5%
O=C(OCc1ccccc1)N1CCOCC12CCN(Cc1cccnc1)CC2	-2%[87.6 µM]	-9%[70.6 µM]	?	?	i	-17%[87.6 µM]
O=C(NCC1CCN(c2cc(-c3ccccc3)[nH]n2)CC1)c1n[nH]c2c1CCCC2	-14%	?	32µM*	?	?	-29%
O=C(NC1CCCCC1)O[C@@H]1CO[C@H]2[C@@H]1OC[C@@H]2n1nnnc1Sc1ccccc1	-1%[87.6 µM]	-11%[70.6 µM]	?	100µM*	i	-10%[87.6 µM]
CC1(c2ccccc2)N(Cc2ccccc2F)C(=O)OC12CCN(C(=O)CN1CCOCC1)CC2 (stereo unspecified)	9%	3%	22µM*	4%	i	8%
COc1ccc(Nc2ccnc(N3CCC(NC(=O)Cc4cccc(Cl)c4)CC3)n2)cc1	?	.	20µM*	25µM*	.	-15%
O=C(NC1CCN(c2cc(-c3ccc(Cl)cc3)[nH]n2)CC1)c1ccncc1	-3%	?	?	28µM*	i	-1%
O=C(C1CCCN1C(=O)c1ccccc1)N1CCC(N2CCOCC2=O)CC1 (stereo unspecified)	-6%	.	-14%	-15%	.	2%
CC(=O)Nc1cccc(-c2ncc3c(n2)OCCN(c2ccccc2)C3=O)c1	-9%[87.6 µM]	4%[70.6 µM]	18µM*	-6%[172 µM]	28µM*	24%[87.6 µM]
C#CCNC(=O)C1CCCN(c2nccc(Nc3ccc(C)cc3)n2)C1 (stereo unspecified)	-10%[12.5 µM]	.	?	?	.	5%
